# Measurements reported in PubChem BioAssay (NCATS).
# Inconclusive results are not listed. A call without a number means that no potency is given here. Calls of active or inactive are those of the source. Calls come from the whole dose curve; as a rule, active = well fitted cell-killing curve with a large enough effect; inconclusive = small, poorly fitted or top-dose-only effect, or effect the other way; inactive = flat fitted curve, though single readings scatter.
# Test system: JEG-3
# Assay: Primary qHTS to identify gynecologic anti-cancer compounds using libraries of approved drugs and bioactive compounds (AID 1345084); note: nearly all actives have a fitted effect of over 55% in size
# Details: Gynecologic cancer cell panel viability, ATPlite luminescence, 48 h; series mostly up to 57.5 µM
# Method in brief: (§1)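 Luminescence from the ATPlite ATP-monitoring reagent indicates viable cell number; lower signal means cytotoxicity. Cells received compound 16 h after seeding and were exposed for 48 h across five concentrations.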
# Potency is the fitted concentration of half-maximal effect.
row,SMILES,Potency
1,O=C(O)c1cccnc1Nc1cccc(C(F)(F)F)c1,inactive
2,Cc1nc(Nc2ncc(C(=O)Nc3c(C)cccc3Cl)s2)cc(N2CCN(CCO)CC2)n1,inactive
3,CC(C)C[C@H](NC(=O)[C@H](Cc1ccccc1)NC(=O)c1cnccn1)B(O)O,inactive
4,CCCCN(CCCC)CCC(O)c1cc2c(Cl)cc(Cl)cc2c2cc(C(F)(F)F)ccc12 (configuration not stated),inactive
5,Cc1c(C(=O)NN2CCCCC2)nn(-c2ccc(Cl)cc2Cl)c1-c1ccc(Cl)cc1,inactive
6,CC(=O)O[C@H]1C(=O)[C@@]2(C)C([C@H](OC(=O)c3ccccc3)[C@]3(O)C[C@H](OC(=O)[C@H](O)[C@@H](NC(=O)c4ccccc4)c4ccccc4)C(C)=C1C3(C)C)[C@]1(OC(C)=O)CO[C@@H]1C[C@@H]2O (some centres not stated),inactive
7,CCN(CC)CCOc1ccc(Cc2ccccc2)cc1,inactive
8,COc1cc(C(C)=O)ccc1OCCCN1CCC(c2noc3cc(F)ccc23)CC1,inactive
9,COc1c2occc2cc2ccc(=O)oc12,inactive
10,Cc1ccc(Nc2nccc(N(C)c3ccc4c(C)n(C)nc4c3)n2)cc1S(N)(=O)=O,inactive
11,CCCS(=O)c1ccc2nc(NC(=O)OC)[nH]c2c1 (configuration not stated),inactive
12,CCCCCCCCOc1ccccc1C(=O)Nc1ccc(C(=O)OCC[N+](C)(CC)CC)cc1,inactive
13,CN1CCC(=C2c3ccccc3CCc3sccc32)CC1,inactive
14,Cc1cccc(CN2CCN(C(c3ccccc3)c3ccc(Cl)cc3)CC2)c1 (configuration not stated),inactive
15,c1ccc2[nH]c(-c3cscn3)nc2c1,inactive
16,OC(CN1CCN(c2cccc(Cl)c2)CC1)C(c1ccccc1)c1ccccc1 (configuration not stated),inactive
17,NNc1nncc2ccccc12,inactive
18,O=C1CCc2ccc(OCCCCN3CCN(c4cccc(Cl)c4Cl)CC3)cc2N1,inactive
19,CN(C)CCCC1(c2ccc(F)cc2)OCc2cc(C#N)ccc21 (configuration not stated),inactive
20,COC(=O)C1=C(C)NC(C)=C(C(=O)OCCCN2CCC(c3ccccc3)(c3ccccc3)CC2)C1c1cccc([N+](=O)[O-])c1 (configuration not stated),inactive
21,Cc1ccc(C(=O)c2cc(O)c(O)c([N+](=O)[O-])c2)cc1,inactive
22,CN(C)c1ccc2nc3ccc(=[N+](C)C)cc-3sc2c1,2 µM (active)
23,CCCOc1ccc2nc(NC(=O)OC)[nH]c2c1,1 µM (active)
24,CN(C)C(=O)[C@H](O)[C@H](Cc1ccccc1)NC(=O)c1cc2cc(Cl)ccc2[nH]1,inactive
25,CN(C)[C@@H](CCOc1cccc2ccccc12)c1ccccc1,inactive
26,CCc1nc(N)nc(N)c1-c1ccc(Cl)cc1,inactive

# Test system: OV90
# Assay: as above
# Details: Gynecologic cancer cell panel viability, ATPlite luminescence, 48 h; series mostly up to 57.5 µM
# Method in brief: as §1
row,SMILES,Potency
1,CC(C)C[C@H](NC(=O)[C@H](Cc1ccccc1)NC(=O)c1cnccn1)B(O)O,0.0447 µM (active)
2,Cc1c(C(=O)NN2CCCCC2)nn(-c2ccc(Cl)cc2Cl)c1-c1ccc(Cl)cc1,inactive
3,CC(=O)O[C@H]1C(=O)[C@@]2(C)C([C@H](OC(=O)c3ccccc3)[C@]3(O)C[C@H](OC(=O)[C@H](O)[C@@H](NC(=O)c4ccccc4)c4ccccc4)C(C)=C1C3(C)C)[C@]1(OC(C)=O)CO[C@@H]1C[C@@H]2O (some centres not stated),inactive
4,COc1c2occc2cc2ccc(=O)oc12,inactive
5,CCCS(=O)c1ccc2nc(NC(=O)OC)[nH]c2c1 (configuration not stated),inactive
6,COC1=C(OC)C(=O)C(CCCCCCCCCCO)=C(C)C1=O,inactive
7,CCCCCCCCOc1ccccc1C(=O)Nc1ccc(C(=O)OCC[N+](C)(CC)CC)cc1,inactive
8,c1ccc2[nH]c(-c3cscn3)nc2c1,inactive
9,O=C(O)c1cc(=O)c2c(OCC(O)COc3cccc4oc(C(=O)O)cc(=O)c34)cccc2o1,inactive
10,CC(C)Oc1ccc2c(=O)c(-c3ccccc3)coc2c1,22.4 µM (active)
11,CC[C@]1(O)C[C@H]2CN(CCc3c([nH]c4ccccc34)[C@@](C(=O)OC)(c3cc4c(cc3OC)N(C=O)[C@H]3[C@@](O)(C(=O)OC)[C@H](OC(C)=O)[C@]5(CC)C=CCN6CC[C@]43[C@@H]65)C2)C1,1.78 µM (active)
12,Cc1ccc(NC(=O)c2ccc(CN3CCN(C)CC3)cc2)cc1Nc1nccc(-c2cccnc2)n1,35.5 µM (active)
13,OC(CN1CCN(c2cccc(Cl)c2)CC1)C(c1ccccc1)c1ccccc1 (configuration not stated),inactive
14,O=C1CCc2ccc(OCCCCN3CCN(c4cccc(Cl)c4Cl)CC3)cc2N1,inactive
15,Cc1ccc(C(=O)c2cc(O)c(O)c([N+](=O)[O-])c2)cc1,inactive
16,CN(C)c1ccc2nc3ccc(=[N+](C)C)cc-3sc2c1,12.6 µM (active)
17,CCCCc1ccc2nc(NC(=O)OC)[nH]c2c1,1.58 µM (active)
18,Cc1ncc([N+](=O)[O-])n1CC(C)O (configuration not stated),inactive
19,CN(C)C(=O)[C@H](O)[C@H](Cc1ccccc1)NC(=O)c1cc2cc(Cl)ccc2[nH]1,inactive
20,COc1ccccc1N1CCN(CCN(C(=O)C2CCCCC2)c2ccccn2)CC1,inactive
21,CCc1nc(N)nc(N)c1-c1ccc(Cl)cc1,7.94 µM (active)
